The record followed here is PubChem BioAssay (NCATS).

Records with an inconclusive call do not appear. Where a call stands in place of a potency, no number is given. Active and inactive are the calls of the source. The call rests on the fitted dose curve; in most records, active means well fitted inhibition curve with a large enough effect; inconclusive means small, poorly fitted or top-dose-only effect; inactive means flat fitted curve, though single readings scatter.

Chain of Glutathione peroxidase 1 (Homo sapiens) (P07203 whole entry, looked up): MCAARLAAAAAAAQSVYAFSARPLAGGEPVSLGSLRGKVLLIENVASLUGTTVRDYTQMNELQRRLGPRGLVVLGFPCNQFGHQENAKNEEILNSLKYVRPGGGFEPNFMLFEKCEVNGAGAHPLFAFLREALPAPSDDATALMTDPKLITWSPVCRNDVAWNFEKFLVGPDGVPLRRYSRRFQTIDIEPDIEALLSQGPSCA

The target of the experiment is Glutathione peroxidase 1 (Homo sapiens) (UniProt P07203). As to the kind of experiment: Primary qHTS Assay for Inhibitors of Recombinant Selenoprotein Glutathione Peroxidase 1 (GPX1) (AID 1845191). Further: nearly all actives have a fitted effect of over 65% in size. The settings on record: recombinant GPX1, GR-coupled NADPH fluorescence, 15 min; series mostly up to 48.8 µM. In outline:
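Recombinant GPX1 (10 nM final) was preincubated with compound for 30 min at room temperature, then reacted with 1 mM GSH, 0.5 mM CHP, 0.5 mM NADPH and 100 nM glutathione reductase; NADPH fluorescence (340/450 nm) was read at 0 and 15 min.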
On the technique in general: qHTS replaces the single test concentration by a dilution series.
For `C/C=C(\C)C(=O)OC[C@H]1O[C@H](O[C@H]2O[C@H](CO)[C@@H](OC(=O)/C(C)=C/C)[C@H](O)[C@H]2O[C@@H]2O[C@H](CO)[C@@H](O)[C@H](O)[C@H]2O)[C@H](O[C@@H]2O[C@H](CO)[C@@H](O)[C@H](O)[C@H]2O)[C@@H](O)[C@@H]1O`, the Potency entry was “inactive”.

With `O=C(O)Cc1nn(Cc2nc3cc(C(F)(F)F)ccc3s2)c(=O)c2nccnc12`, the Potency result is “inactive”.

`COc1cc(C(C)=O)ccc1O[C@@H]1O[C@H](CO[C@@H]2O[C@@H](C)[C@H](O)[C@@H](O)[C@H]2O)[C@@H](O)[C@H](O)[C@H]1O`: the Potency result is “inactive”.

`COC(=O)C1(Cc2ccc(O)cc2)OC(=O)C(OC)=C1c1ccc(O)cc1` (stereo not given): the Potency result was “inactive”.

For the compound `c1nc(NC2CCCCCC2)c2cc(CNC[C@H]3CCCO3)sc2n1`, the Potency result was “inactive”.
